Reference: PubChem BioAssay (NCATS)
Calls of active or inactive are those of the source. Calls come from the whole dose curve.

target: Glucocorticoid receptor (Homo sapiens) (UniProt P04150); assay: GR-EFC Redistribution (AID 451); conditions: CHO-K1 GR-EFC translocation, beta-gal luminescence, 2 h
In short: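 CHO-K1 cells stably expressing nuclear-localized β-gal enzyme acceptor and GR fused C-terminally to the enzyme donor fragment; ligand-driven nuclear translocation restores β-gal by complementation. Compounds titrated up to 46 uM final, 2 h at 37 °C; luminescence read.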
Potency is the fitted concentration of half-maximal effect.

Sequence of Glucocorticoid receptor (Homo sapiens) (P04150 whole entry, looked up, the tested form may be a part): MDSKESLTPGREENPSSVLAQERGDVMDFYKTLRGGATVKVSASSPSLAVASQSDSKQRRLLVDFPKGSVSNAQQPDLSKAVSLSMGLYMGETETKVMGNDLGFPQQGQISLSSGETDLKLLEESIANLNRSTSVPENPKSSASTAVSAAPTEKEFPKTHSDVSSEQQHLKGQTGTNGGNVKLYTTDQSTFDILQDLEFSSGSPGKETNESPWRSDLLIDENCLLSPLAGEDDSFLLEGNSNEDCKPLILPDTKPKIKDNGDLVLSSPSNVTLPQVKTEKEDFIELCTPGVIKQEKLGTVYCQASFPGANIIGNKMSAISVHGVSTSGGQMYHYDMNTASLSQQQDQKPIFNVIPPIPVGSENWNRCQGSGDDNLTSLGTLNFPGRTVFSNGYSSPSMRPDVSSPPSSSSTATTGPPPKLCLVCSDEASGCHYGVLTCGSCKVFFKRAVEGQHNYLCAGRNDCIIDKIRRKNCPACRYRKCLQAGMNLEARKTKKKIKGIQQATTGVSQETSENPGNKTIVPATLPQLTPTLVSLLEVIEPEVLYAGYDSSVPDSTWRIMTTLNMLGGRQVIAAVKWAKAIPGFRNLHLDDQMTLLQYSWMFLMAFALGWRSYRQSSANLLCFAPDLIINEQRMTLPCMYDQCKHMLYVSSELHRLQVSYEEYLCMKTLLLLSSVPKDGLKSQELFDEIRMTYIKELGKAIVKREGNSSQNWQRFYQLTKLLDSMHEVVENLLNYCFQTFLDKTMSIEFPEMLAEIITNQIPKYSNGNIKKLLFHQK

Potency, inactive:
O=C(O)C[C@H](S)C(=O)O > 9.22 µM
CC(C)C12CC[C@@]3(CC[C@H]4[C@@](C)(CCC[C@]4(C)C(=O)O)[C@@H]3C1)[C@@H](CN)C2 > 9.22 µM
Cc1ccc(C)c(/C(=N\N=C(N)N)C2CC2)c1 > 9.22 µM
Nc1ncnc2c1ncn2[C@H]1O[C@@H](C(=O)O)[C@@H](O)[C@H]1O > 9.22 µM
Oc1c(CN2CCN(c3ccccc3)CC2)cc(Br)c2cccnc12 > 9.22 µM
N/N=C1/CC(=O)NC(=O)N1 > 9.22 µM
N[C@@H](CC1=CS(=O)(=O)c2ccc(Cl)cc21)C(=O)O > 9.22 µM
C[N+]1([C@H](CO)Cc2c[nH]c3ccccc23)Cc2ccccc2C1 > 9.22 µM
c1ccc(C[n+]2cccc(-c3cc4ccccc4[nH]3)c2)cc1 > 9.22 µM
C[N+](C)(C)CCCSc1nc2ccccc2[nH]1 > 9.22 µM
Cc1cc(=Nc2ccc3c(c2)c(N)cc(C)[n+]3C)nc(N)n1C > 9.22 µM
COc1ncc2nc(CCc3ccccc3)c(=O)n(C)c2n1 > 46 µM
C[C@H](NC(=O)c1ccc(Cl)c(Cl)c1)c1ccc(-c2ccccc2)cc1 > 9.22 µM
COc1ccc2cc1Oc1ccc(cc1)C[C@@H]1c3c(cc(OC)c4c3Oc3cc5c(cc3O4)CCN[C@H]5C2)CCN1C > 9.22 µM
O=C(O)/C=C\C(=O)Nc1cccc2c1-c1ccccc1C2=O > 9.22 µM
